For nine compounds, Potency and outcome results are on record in PubChem BioAssay (Tox21).

Records with an inconclusive call do not appear. Active and inactive are the calls of the source. Unless noted, the call rests on the fitted dose curve; in most records, active means well fitted curve in the direction sought with a large enough effect in the repeat runs; inconclusive means weak or mixed curves; inactive means no such curve, though single readings can be large; an effect the other way counts as inactive or inconclusive.

Assay [1] can be described thus: qHTS assay to identify small molecule agonists of the androgen receptor (AR) signaling pathway in the presence of an antagonist - cell viability counter screen (AID 1259379). Further: nearly all actives have a fitted effect of over 25% in size. Further: potency means the concentration at half of the fitted maximal effect. In outline:
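Viability counter screen: CellTiter-Fluor fluorescence, measured in the same wells as the luciferase read-out. MDA-kb2 cells, 3,000/well, with nilutamide at 3.0uM final and compounds at 15 concentrations, 16 hr at 37C, 0% CO2.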
For orientation: Quantitative high-throughput screening tests each substance at several concentrations.

The nature of assay [2]: qHTS assay to identify small molecule agonists of the estrogen receptor beta (ER-beta) signaling pathway - cell viability counter screen (AID 1259380). Further: nearly all actives have a fitted effect of over 30% in size. In outline: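 Luminescence read-out (CellTiter-Glo, 30 min, room temp) taken in the same wells as the beta-lactamase reporter assay; ER-beta-UAS-bla HEK293T cells exposed to DMSO-dissolved compounds for 16 hr at 37C in 2% charcoal-stripped FBS medium.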

A short description of assay [3]: qHTS assay to identify small molecule antagonists of the estrogen receptor beta (ER-beta) signaling pathway - cell viability counter screen (AID 1259382).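 Further: HEK293T cells carrying ER-beta-UAS-bla reporter stimulated with estradiol; series mostly up to about 92 µM; nearly all actives have a fitted effect of over 55% in size.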 In outline: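 Luminescent ATP read-out (CellTiter-Glo, 30 min, RT) taken in the same wells as the bla reporter assay. HEK293T ER-beta-UAS-bla cells in 2% charcoal-stripped FBS were exposed to compounds with 1nM E2 for 16 hr at 37C.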

Assay [4] can be described thus: qHTS assay to identify small molecule agonists or antagonists of the thyroid stimulating hormone receptor (TSHR) signaling pathway - wild type cell line counter screen (AID 1259384; calls by dose curve). In outline: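 Counter screen in untransfected Hek293: compounds (15-point titration, triplicate) plus phosphodiesterase inhibitor Ro20-1724 added after 18 h plating; 30 min RT. Intracellular cAMP via competitive d2/cryptate immunoassay, 1 h incubation.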

The target in assay [5] is Thyrotropin receptor (Homo sapiens) (UniProt P16473). Nature of the assay: qHTS assay to identify small molecule antagonists of the thyroid stimulating hormone receptor (TSHR) signaling pathway (AID 1259385; calls by dose curve; further: nearly all actives have a fitted effect of over 20% in size). In a few lines: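 Antagonist mode: compound-treated TSHR-expressing HEK293 cells were stimulated with 1.5 ng/mL TSH (final) in presence of Ro20-1724 for 30 min at RT. HTRF cAMP detection after 1 h; each compound tested at 15 concentrations, triplicate.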

The nature of assay [6]: qHTS assay to identify small molecule agonists of the estrogen receptor alpha (ER-alpha) signaling pathway in the presence of an antagonist - cell viability counter screen (AID 1259386).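 Further: cells exposed to compounds for 22 h at 37 °C before the viability read; nearly all actives have a fitted effect of over 30% in size.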 Further: potency means the concentration at half of the fitted maximal effect. In a few lines:
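Read-out: CellTiter-Fluor fluorescence after 1hr reagent incubation, measured in the same wells as the luciferase readout. VM7Luc4E2 cells were exposed to 15 compound concentrations with 10.0nM ICI-182,780 for 22hr at 37C.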

Assay [7] addresses Progesterone receptor (Homo sapiens) (UniProt P06401). Nature of the assay: qHTS assay to identify small molecule agonists of the progesterone receptor (PR) signaling pathway (AID 1346784; calls by dose curve; further: nearly all actives have a fitted effect of over 30% in size). In outline:
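Seed PR-UAS-bla HEK 293T cells (2% charcoal-stripped FBS), incubate 6 hr at 37C; add compounds in DMSO, 16 hr at 37C; add LiveBLAzer B/G substrate, 2 hr RT; read fluorescence intensity.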

Assay [8] shares this target. Nature of the assay: qHTS assay to identify small molecule antagonists of the progesterone receptor (PR) signaling pathway (AID 1346795; active means well fitted inhibition curve with a large enough effect in the signal ratio in the repeat runs, not every such curve was filed as active; the % refers to the signal ratio; further: potency means the concentration at half of the fitted maximal effect). In outline:
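Screening used a GripTite HEK293T line with PR-responsive UAS-beta-lactamase. Cells were challenged with compound in the presence of 1 nM R5020 final for 16 hr at 37C; B/G FRET substrate, 2 hr room temperature, fluorescence.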

Assay [9] is described as follows: qHTS assay to identify small molecule antagonists of the progesterone receptor (PR) signaling pathway - cell viability counter screen (AID 1346798). Further: series mostly up to about 92 µM; nearly all actives have a fitted effect of over 50% in size. In a few lines:
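Measures cytotoxicity in parallel with the PR antagonist reporter read: HEK293T PR-UAS-bla cells get compound and R5020 for 16 hr, and remaining viable cells are quantified by CellTiter-Glo luminescence.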

Assay [10] in a line: qHTS assay to identify small molecule agonists of the progesterone receptor (PR) signaling pathway - cell viability counter screen (AID 1346799; calls by dose curve; further: nearly all actives have a fitted effect of over 45% in size). In a few lines: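 Using the same plates as the PR reporter screen, HEK293T PR-UAS-bla cells received compounds for 16 hr at 37C and were then lysed with CellTiter-Glo; luminescence was read 30 min later at room temperature.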
Assay [11] is described as follows: qHTS assay to identify small molecule agonists of the TGF-beta/Smad signaling pathway - cell viability counter screen (AID 1346829). Further: top concentration of the series differs between compounds; nearly all actives have a fitted effect of over 45% in size. In a few lines:
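Here the cytotoxicity of library compounds is measured in SBE-bla HEK 293T cells treated for 5 hr, using CellTiter-Glo added to wells already read for the beta-lactamase reporter.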

Assay [12] can be described thus: qHTS assay to identify small molecule agonists of the TGF-beta/Smad signaling pathway (AID 1346859; active means well fitted activation curve with a large enough effect in the signal ratio in the repeat runs, not every such curve was filed as active; the % refers to the signal ratio; further: series mostly up to about 77 µM). In outline:
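Beta-lactamase reporter activity downstream of Smad binding elements was measured in stably transfected HEK 293T cells; compounds were incubated for 5 hr, substrate for 2 hr at room temperature.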

The target of assay [13] is Thyrotropin-releasing hormone receptor (Homo sapiens) (UniProt P34981). Nature of the assay: qHTS assay to identify small molecule antagonists of the thyrotropin-releasing hormone receptor (TRHR) signaling pathway (AID 1346877; active means well fitted inhibition curve with a large enough effect in the repeat runs, not every such curve was filed as active; further: series mostly up to about 51 µM). In a few lines: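 HEK293/TRHR cells, 18 h, 37 °C; Ca2+ dye 2 h; cpd 5 min RT; TRH 1 nM final; fluorescence read 3 min, 1 s intervals; 15 concs, triplicate.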

For assay [14] the target is unchanged. The assay is described as follows: qHTS assay to identify small molecule agonists of the thyrotropin-releasing hormone receptor (TRHR) signaling pathway (AID 1346891; calls by dose curve;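 further: HEK293 cells expressing TRHR with calcium dye readout; series mostly up to about 58 µM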). In a few lines:
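Overnight-plated (18 h, 37 °C, 5% CO2) TRHR-Hek293 cells; 2 h calcium dye at 37 °C; compound in DMSO; 3-min kinetic fluorescence read.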

Assay [15] is described as follows: Human pregnane X receptor (PXR) small molecule agonists, qHTS cell viability counter screen (AID 1346977). Further: nearly all actives have a fitted effect of over 50% in size. Further: potency means the concentration at half of the fitted maximal effect. In outline: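 After a 5hr pre-incubation, PXR-Luc HepG2 cells received compounds plus positive control in DMSO and were kept 24hr at 37C. Cell viability was quantified by fluorescence from CellTiter-Fluor added for the final hour.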
Assay [16] can be described thus: Caspase-3/7 induction in HepG2 cells by small molecules, qHTS assay (AID 1346978). Further: nearly all actives have a fitted effect of over 15% in size. In a few lines: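 Caspase-3/7 induction was measured by Caspase-Glo 3/7 luminescence (30 min, room temperature) after a 17 hr compound exposure of wild-type HepG2 cells seeded at 2,000 per well and pre-incubated 5 hr.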
Assay [17] in a line: Caspase-3/7 induction in CHO-K1 cells by small molecules, qHTS cell viability counter screen (AID 1346979). Further: nearly all actives have a fitted effect of over 35% in size. Further: potency means the concentration at half of the fitted maximal effect. In outline: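 Multiplexed with Caspase-Glo 3/7 in CHO-K1 cells, this counter screen added CellTiter-Fluor after 16hr of compound exposure and recorded fluorescence 1hr later.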
For assay [18], the target named is Estrogen receptor (Homo sapiens) (UniProt P03372). The assay is described as follows: qHTS assay to identify small molecule agonists of the estrogen receptor alpha (ER-alpha) signaling pathway in the presence of an antagonist (AID 1259383; calls by dose curve; further: top concentration of the series differs between compounds; nearly all actives have a fitted effect of over 15% in size). In a few lines: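 Luciferase luminescence (ONE-Glo, 30min at room temperature) measured in VM7Luc4E2 cells after 22hr compound exposure at 15 concentrations, with 10.0nM ICI-182,780 final present; cells express endogenous ER-alpha and carry four EREs upstream of luciferase.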

A short description of assay [19]: qHTS assay to identify small molecule antagonists of the TGF-beta/Smad signaling pathway - cell viability counter screen (AID 1346824). Further: nearly all actives have a fitted effect of over 50% in size. In a few lines:
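Cytotoxicity counter-screen run in the same wells as the beta-lactamase Smad reporter read: CellTiter-Glo luminescence after 30 min at room temperature. HEK 293T SBE-bla cells had 5 hr compound exposure at 37 C with TGF-beta1 (0.25 ng/mL stock).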

Assay [20] addresses Androgen receptor (Homo sapiens) (UniProt P10275). The assay is described as follows: qHTS assay to identify small molecule agonists of the androgen receptor (AR) signaling pathway in the presence of an antagonist (AID 1259381; calls by dose curve; further: nearly all actives have a fitted effect of over 15% in size). In outline:
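Luciferase read-out (ONE-Glo, 30min room temperature) in MDA-kb2 MMTV-reporter cells; agonist mode run in presence of AR antagonist nilutamide, 3.0uM final. Compounds tested as 15-point series, 16hr exposure at 37C, 0% CO2.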

Thyrotropin receptor (Homo sapiens), sequence (P16473 whole entry, looked up): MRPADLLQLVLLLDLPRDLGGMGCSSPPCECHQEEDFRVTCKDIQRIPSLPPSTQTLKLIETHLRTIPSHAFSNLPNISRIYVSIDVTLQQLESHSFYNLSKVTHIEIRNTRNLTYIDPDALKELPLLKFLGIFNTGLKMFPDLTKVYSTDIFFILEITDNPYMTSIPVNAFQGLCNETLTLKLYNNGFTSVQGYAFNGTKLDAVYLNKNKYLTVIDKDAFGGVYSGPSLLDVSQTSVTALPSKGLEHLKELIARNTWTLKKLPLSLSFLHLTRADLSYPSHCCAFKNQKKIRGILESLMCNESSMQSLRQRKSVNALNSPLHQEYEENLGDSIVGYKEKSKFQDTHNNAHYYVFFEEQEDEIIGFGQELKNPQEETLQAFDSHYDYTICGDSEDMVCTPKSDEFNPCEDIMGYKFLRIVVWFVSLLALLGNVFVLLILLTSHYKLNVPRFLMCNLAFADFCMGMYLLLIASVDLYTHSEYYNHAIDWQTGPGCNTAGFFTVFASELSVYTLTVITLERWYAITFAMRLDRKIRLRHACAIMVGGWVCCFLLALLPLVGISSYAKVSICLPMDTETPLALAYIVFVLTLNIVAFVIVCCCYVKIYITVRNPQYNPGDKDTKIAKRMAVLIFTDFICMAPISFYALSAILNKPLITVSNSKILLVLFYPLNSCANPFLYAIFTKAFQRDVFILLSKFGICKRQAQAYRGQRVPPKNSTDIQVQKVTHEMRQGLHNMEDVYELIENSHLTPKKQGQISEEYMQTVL
Estrogen receptor (Homo sapiens), sequence (P03372 whole entry, looked up): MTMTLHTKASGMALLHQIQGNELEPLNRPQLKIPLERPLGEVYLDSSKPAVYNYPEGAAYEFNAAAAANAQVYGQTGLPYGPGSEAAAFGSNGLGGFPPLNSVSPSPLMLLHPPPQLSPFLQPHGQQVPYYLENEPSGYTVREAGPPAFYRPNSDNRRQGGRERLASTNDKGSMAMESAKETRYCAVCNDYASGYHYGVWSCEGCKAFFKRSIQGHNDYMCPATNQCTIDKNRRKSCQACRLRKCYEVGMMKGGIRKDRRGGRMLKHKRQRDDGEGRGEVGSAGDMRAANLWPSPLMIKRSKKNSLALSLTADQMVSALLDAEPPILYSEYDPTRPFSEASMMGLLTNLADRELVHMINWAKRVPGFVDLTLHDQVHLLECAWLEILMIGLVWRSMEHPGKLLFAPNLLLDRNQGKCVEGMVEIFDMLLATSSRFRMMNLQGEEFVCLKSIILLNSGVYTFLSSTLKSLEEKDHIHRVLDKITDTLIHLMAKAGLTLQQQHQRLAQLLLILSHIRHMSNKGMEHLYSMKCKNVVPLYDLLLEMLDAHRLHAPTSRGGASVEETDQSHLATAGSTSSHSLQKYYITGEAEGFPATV
Progesterone receptor (Homo sapiens), sequence (P06401 whole entry, looked up): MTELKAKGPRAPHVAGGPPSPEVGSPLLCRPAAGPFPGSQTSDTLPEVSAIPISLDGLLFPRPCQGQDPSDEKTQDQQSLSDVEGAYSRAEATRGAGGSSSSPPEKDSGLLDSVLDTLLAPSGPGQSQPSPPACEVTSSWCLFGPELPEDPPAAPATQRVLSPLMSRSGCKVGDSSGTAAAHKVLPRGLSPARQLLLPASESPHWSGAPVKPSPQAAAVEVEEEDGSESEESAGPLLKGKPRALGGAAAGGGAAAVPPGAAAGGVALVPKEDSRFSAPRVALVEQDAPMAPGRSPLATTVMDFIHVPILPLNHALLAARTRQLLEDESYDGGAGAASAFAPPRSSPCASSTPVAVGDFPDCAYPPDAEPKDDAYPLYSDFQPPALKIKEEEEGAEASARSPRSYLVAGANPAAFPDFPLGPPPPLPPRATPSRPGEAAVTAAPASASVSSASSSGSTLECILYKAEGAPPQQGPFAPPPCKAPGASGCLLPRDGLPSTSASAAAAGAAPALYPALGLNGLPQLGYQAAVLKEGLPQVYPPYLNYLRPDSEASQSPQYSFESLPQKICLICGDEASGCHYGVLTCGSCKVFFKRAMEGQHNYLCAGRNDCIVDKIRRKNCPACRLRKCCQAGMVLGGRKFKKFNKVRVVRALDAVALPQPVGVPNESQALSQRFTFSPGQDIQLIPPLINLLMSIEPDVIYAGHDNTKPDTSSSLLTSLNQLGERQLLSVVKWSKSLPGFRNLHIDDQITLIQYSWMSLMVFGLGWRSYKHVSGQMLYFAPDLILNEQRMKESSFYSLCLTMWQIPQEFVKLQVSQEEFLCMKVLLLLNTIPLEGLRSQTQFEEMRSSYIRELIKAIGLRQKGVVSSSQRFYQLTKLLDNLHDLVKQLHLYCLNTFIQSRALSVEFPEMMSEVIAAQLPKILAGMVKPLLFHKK
Thyrotropin-releasing hormone receptor (Homo sapiens), sequence (P34981 whole entry, looked up): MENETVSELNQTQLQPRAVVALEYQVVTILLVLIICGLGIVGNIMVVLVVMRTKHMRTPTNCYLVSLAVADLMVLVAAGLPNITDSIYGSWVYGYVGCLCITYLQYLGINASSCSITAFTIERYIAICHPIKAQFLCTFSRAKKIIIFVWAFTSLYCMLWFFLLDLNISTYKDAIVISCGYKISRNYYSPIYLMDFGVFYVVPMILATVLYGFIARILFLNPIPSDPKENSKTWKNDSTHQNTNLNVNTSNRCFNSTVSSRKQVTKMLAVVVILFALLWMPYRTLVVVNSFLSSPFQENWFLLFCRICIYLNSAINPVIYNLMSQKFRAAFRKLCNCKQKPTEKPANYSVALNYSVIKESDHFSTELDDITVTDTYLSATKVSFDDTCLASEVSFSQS
Androgen receptor (Homo sapiens), sequence (P10275 whole entry, looked up): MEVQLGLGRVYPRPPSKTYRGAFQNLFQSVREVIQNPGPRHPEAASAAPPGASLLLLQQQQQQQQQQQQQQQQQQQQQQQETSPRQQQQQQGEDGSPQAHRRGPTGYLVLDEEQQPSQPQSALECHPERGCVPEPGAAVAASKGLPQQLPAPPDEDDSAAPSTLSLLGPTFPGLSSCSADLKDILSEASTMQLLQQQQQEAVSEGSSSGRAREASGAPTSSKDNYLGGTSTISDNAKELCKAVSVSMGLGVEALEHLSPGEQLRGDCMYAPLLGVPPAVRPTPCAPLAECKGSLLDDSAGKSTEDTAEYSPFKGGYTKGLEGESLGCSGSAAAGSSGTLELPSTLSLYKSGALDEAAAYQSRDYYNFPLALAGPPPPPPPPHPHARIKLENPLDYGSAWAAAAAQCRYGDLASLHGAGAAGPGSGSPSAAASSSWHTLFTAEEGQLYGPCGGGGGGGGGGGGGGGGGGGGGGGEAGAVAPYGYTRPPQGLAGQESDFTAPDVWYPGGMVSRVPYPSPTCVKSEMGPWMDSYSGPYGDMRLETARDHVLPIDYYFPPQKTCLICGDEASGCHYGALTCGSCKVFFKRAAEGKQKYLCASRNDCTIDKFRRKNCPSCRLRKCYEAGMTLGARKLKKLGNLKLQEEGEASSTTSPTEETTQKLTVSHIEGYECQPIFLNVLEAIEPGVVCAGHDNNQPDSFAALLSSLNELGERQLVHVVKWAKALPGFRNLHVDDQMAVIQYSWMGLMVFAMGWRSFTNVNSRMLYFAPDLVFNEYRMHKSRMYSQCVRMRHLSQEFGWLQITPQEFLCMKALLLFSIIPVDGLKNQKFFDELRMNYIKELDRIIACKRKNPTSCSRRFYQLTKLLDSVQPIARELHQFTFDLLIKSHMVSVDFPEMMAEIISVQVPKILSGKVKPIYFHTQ

Regarding `Cn1ccnc1`, the Potency entry in assay [1], in assay [2], in [3], in [4], in assay [5] and in [6] was “inactive” throughout. Further, the Potency result in assay [8], in assay [9], in assay [10], in assay [11], in assay [13] and in assay [14] was “inactive” each time. Further, the Potency result in assay [15], in [16] and in assay [17] was “inactive” throughout. The call in assay [7] and in assay [12] was inactive.
As for `CC(=O)CC(N)=O`, the Potency result in assay [1], in assay [2], in assay [3], in assay [18], in [6] and in [8] was “inactive” each time. Moreover, the Potency result in assay [9], in [19], in assay [11], in assay [13], in assay [14] and in [15] was “inactive” each time. The Potency entry in assay [16] and in assay [17] was “inactive” throughout. Further, the call in assay [7] and in assay [12] was inactive.
Take `COc1c(Br)cc(Br)c(C)c1Br`: the Potency entry in assay [1], in assay [2], in [3], in assay [4], in [6] and in [8] was “inactive” each time. In addition, the Potency entry in assay [9], in [10], in assay [19], in assay [11], in assay [13] and in assay [14] was “inactive” throughout. Also, the Potency result in [15], in assay [16] and in assay [17] was “inactive” throughout. Moreover, the compound was called inactive in assay [7] and in [12].
On to `O=C1CCCCCCCCCCCCCC1`, for which the Potency result in assay [1], in assay [3], in [18], in [4], in [6] and in assay [8] was “inactive” throughout. Besides, the Potency result in assay [9], in [10], in [19], in assay [11], in assay [13] and in [14] was “inactive” throughout. In addition, the Potency result in assay [15], in assay [16] and in assay [17] was “inactive” in each case. Moreover, the compound was called inactive in assay [7] and in [12].
As for `c1ccc(C[P+](c2ccccc2)(c2ccccc2)c2ccccc2)cc1`, the Potency in [1] was 2.73 µM (active); in [6] it was 27.3 µM (active); in assay [15], 24.3 µM (active); in assay [17], 61.1 µM (active). The Potency entry in [3], in [18], in [4], in [8], in [9] and in assay [11] was “inactive” in each case. Further, the Potency entry in assay [13], in assay [14] and in assay [16] was “inactive” throughout. Moreover, the compound was called inactive in assay [7].
On to `c1ccc2occc2c1`, for which the Potency result in assay [1], in [18], in [4], in assay [5], in assay [6] and in assay [19] was “inactive” in each case. The Potency result in assay [11], in assay [13], in [14], in assay [15], in assay [16] and in assay [17] was “inactive” throughout. For the same compound, the outcome in assay [7] and in assay [12] was inactive.
With `C=Cc1ccc(O)c(OC)c1`, the Potency entry in [1], in [18], in assay [4], in [5], in assay [6] and in assay [19] was “inactive” each time. The Potency entry in [11], in assay [13], in assay [14], in assay [15], in assay [16] and in [17] was “inactive” each time. Besides, the outcome in assay [7] and in [12] was inactive.
As for `CCOC(=O)C1=NN(c2ccc(Cl)cc2Cl)C(C)(C(=O)OCC)C1` (configuration not stated), the Potency result in assay [1], in [20], in assay [3], in assay [4], in [6] and in [9] was “inactive” in each case. The Potency entry in [10], in assay [19], in assay [11], in assay [13], in [14] and in [15] was “inactive” throughout. The Potency entry in assay [16] and in [17] was “inactive” in each case. For the same compound, the compound was called inactive in assay [7] and in assay [12]. The Potency in assay [8] is 27.3 µM (active).
Take `Cc1ccc(Cl)c(N)c1Cl`: the Potency result in assay [1], in assay [2], in [3], in assay [4], in assay [5] and in assay [6] was “inactive” throughout. Moreover, the Potency result in assay [19], in [11], in [16] and in [17] was “inactive” each time. For the same compound, the result in [12] was inactive.
